The values that follow come from PubChem BioAssay AID651597 (National Center for Advancing Translational Sciences (NCATS), 2012).

The campaign covered roughly 1,100 compounds. About 390 (35%) were called active. Not shown: some 30% with an inconclusive outcome. Some of the results follow. Unmarked numbers belong to inactive results. Calls follow the shape of the dose curve; as a rule, active = well fitted inhibition curve with a large enough effect; inconclusive = small, poorly fitted or top-dose-only effect; inactive = flat fitted curve, though single readings scatter.
% is scaled to controls: 0 for no effect and ±100 for the full control effect; potency is read from the fitted curve at half-maximal effect.

The assay has as its target Luciferin 4-monooxygenase (Photinus pyralis) (UniProt P08659). Nature of the assay: qHTS of Nrf2 Activators: Hit Validation in Secondary FLuc Assay. Also: nearly all actives have a fitted effect of over 65% in size. To be noted: firefly luciferase inhibition counter-screen, luminescence; series mostly up to 57.5 µM; activity, negative = inhibition: at the top concentration. The essentials:
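Purified firefly luciferase is tested for inhibition by compounds in the presence of its substrates, ATP and D-luciferin, each at Km. Inhibition marks likely false positives arising from reporter-enzyme stabilization.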
(In general: In qHTS, concentration-response curves come from the screen itself.)
For the compound `COc1cc(-c2noc(-c3cccs3)n2)cc(OC)c1OC`, the “activity, negative = inhibition” value is -29%. For `O=C(Nc1ccc(F)cc1)c1nsc(Cl)c1Cl`, the Potency is 1.69 µM (active). The same measure, in the same setting: under `CCOC(=O)c1ccc(NC(=O)c2nc(S(=O)(=O)Cc3ccccc3)ncc2Cl)cc1` stands 1.69 µM (active); under `Clc1ccc(/C=N/Nc2nnc(Cl)c3ccccc23)cc1`, 0.338 µM (active); under `O=C(/C=C/c1ccco1)Nc1cccc(S(=O)(=O)N2CCOCC2)c1`, 13.5 µM (active).

Consider `Fc1cccc2sc(Nc3nc4ccccc4s3)nc12`, for which the Potency is 2.13 µM (active).

`CSc1nc2sc3c(c2c(=O)n1C)CCC(C)C3` (stereo not given): the Potency was 6.01 µM (active). Take `N/C(=N\OC(=O)c1cc(Cl)ccc1Cl)c1ccncc1`: the Potency was 15.1 µM (active). For `Cc1ccc(S(=O)(=O)c2nc(S(C)(=O)=O)sc2N2CCC3(CC2)OCCO3)cc1`, the “activity, negative = inhibition” value is 0.757%.

Consider `COc1ccccc1NC(=O)/C(C#N)=C/C=C/c1ccco1`, for which the “activity, negative = inhibition” value was -4.16%. Turning to `CN1CCN(S(=O)(=O)c2ccc(Sc3nnnn3-c3ccccc3)c([N+](=O)[O-])c2)CC1`, the “activity, negative = inhibition” value was -15.7%. For the compound `O=C1CC(C(=O)Nc2ccc(Br)cc2)S/C(=N\N=C\c2ccco2)N1` (stereo not given), the “activity, negative = inhibition” value was -7.55%. Regarding `c1ccc(C2=Nn3c(nnc3-c3ccco3)SC2)cc1`, the Potency is 26.9 µM (active).

In the case of `CCN(C(=O)Cn1nnc2sc(-c3ccccc3)cc2c1=O)c1cccc(C)c1`, the Potency was 12 µM (active). In the case of `CNc1ccccc(C(=O)/C=C/c2ccccc2OC)c1=O`, the Potency is 5.36 µM (active).

Regarding `Fc1cccc(Nc2nc3ccccc3n3cnnc23)c1`, the “activity, negative = inhibition” value was -2.42%. As to `O=C1c2cccc3cccc(c23)C(=O)N1Cc1ccco1`, the “activity, negative = inhibition” value was -1.75%. Regarding `Cn1c(NC(=O)/C=C/c2ccccc2)cc(=O)n(C)c1=O`, the Potency is 8.49 µM (active). For the compound `c1ccc(N=NC2=NN(c3ccccc3)CS2)cc1`, the Potency was 2.13 µM (active). For the compound `O=c1cc(-c2ccco2)nc(SCc2cccc(Cl)c2)[nH]1`, the “activity, negative = inhibition” value was -23.2%. Same read-out and setting: under `CCc1ccc(/C=C/c2c([N+](=O)[O-])c(=O)n(C)c(=O)n2C)cc1` stands -27.8%; under `CC(C)N1C/C(=C/c2cccnc2)C(=O)/C(=C/c2cccnc2)C1`, -1.87%. For the compound `N=c1n(CCN2CCOCC2)c2ccccc2n1CC(=O)c1cccc([N+](=O)[O-])c1`, the “activity, negative = inhibition” value was 4.81%. Consider `COc1ccc2oc3ccccc3c(=O)c2c1`, for which the Potency was 8.49 µM (active). For `Clc1cc(-c2ccccc2)nc(-c2ccccc2)n1`, the “activity, negative = inhibition” value is 1.58%. `C=CCc1cccc(C=Nc2cc(Br)ccc2O)c1O`: the “activity, negative = inhibition” value is -4.76%. Consider `Cc1nc2ccccc2c(=O)n1NCc1cc(Br)cs1`, for which the “activity, negative = inhibition” value was -27.8%. Consider `CCCNc1ccc(-c2nc(-c3ccco3)no2)cc1[N+](=O)[O-]`, for which the Potency was 0.169 µM (active).

Consider `CNc1ccc(Br)cc(C(=O)/C=C/c2cccc(OC)c2)c1=O`, for which the Potency was 8.49 µM (active). In the case of `COc1ccccc1CNC(=O)COC(=O)c1cc(-c2ccco2)nc2ccccc12`, the Potency was 5.36 µM (active). For the compound `O=C(CN1CCN(Cc2ccccc2)CC1)N/N=C\C=C/c1ccco1`, the “activity, negative = inhibition” value is -3.19%. Consider `Cn1c(CC2C(=O)Nc3ccc(Br)cc32)nc2ccccc2c1=O` (stereo not given), for which the “activity, negative = inhibition” value is -7.26%. For the compound `CC1(C)CC[C@]2(C(=O)n3ccnc3)CC[C@]3(C)[C@H](C(=O)C=C4[C@@]5(C)C=C(C#N)C(=O)C(C)(C)[C@@H]5CC[C@]43C)[C@@H]2C1`, the Potency is 0.478 µM (active).

With `Cc1ccc(N=C2NC(=O)/C(=C/C=C/c3ccco3)S2)cc1`, the Potency is 8.49 µM (active). For `Fc1cc(F)c2nc(Nc3nc4cc5c(cc4s3)OCO5)sc2c1`, the Potency is 5.36 µM (active).

For `COC(=O)c1sccc1NC(=O)c1c(C)noc1C`, the “activity, negative = inhibition” value is 3.32%.

For the compound `Cn1c(NCC2CCCCC2)nc2cc(-c3ccsc3)sc2c1=O`, the “activity, negative = inhibition” value was -9.1%. Still for that read-out and setting: under `Cc1ccc(/C=C/C(=O)OCC(=O)Nc2cccnc2Cl)o1` stands -0.884%; under `Cc1ccc(C)c(-c2nnc(NC(=O)c3ccc([N+](=O)[O-])o3)o2)c1`, -24.8%. For the compound `COc1cc(OCc2ccccc2)c(C(=O)/C=C/c2ccc3c(c2)OCO3)c(OC)c1OC`, the “activity, negative = inhibition” value is 2.26%. As to `C=C(C)CNC(=S)N/N=C(\C)c1ccc(Cl)s1`, the “activity, negative = inhibition” value is -4.5%.

Turning to `O=C(NN/C(=N/S(=O)(=O)c1ccc(Cl)cc1)c1ccccc1)c1cccc(Cl)c1`, the Potency is 3.01 µM (active).

Consider `O=C(NC(=S)Nc1cnc2ccccc2c1)c1ccccc1`, for which the Potency is 3.38 µM (active). As for `CC1CN(C(=O)/C=C/c2ccc([N+](=O)[O-])s2)CC(C)O1` (stereo not given), the “activity, negative = inhibition” value was 4.93%. As for `O=c1c2ccccc2oc2ccc(-c3ccc4cc[nH]c4c3)cc12`, the Potency was 0.135 µM (active). Same read-out and setting: under `O=[N+]([O-])c1ccccc1/C=C/C=N/n1c(-c2ccco2)n[nH]c1=S` stands 7.57 µM (active). On the same count and under the same terms, the same measure for `O=S1(=O)C=C(Sc2nc3cc(Cl)ccc3o2)c2ccccc21`: 0.849 µM (active). With `C/C(=N\NC(=O)c1cccc(S(=O)(=O)N2CCCC2)c1)c1ccco1`, the “activity, negative = inhibition” value is -17.4%. As to `Cc1nn2c(-c3ccccc3)nnc2c2ccccc12`, the Potency is 10.7 µM (active). Take `COc1ccc(NC(=O)CSc2ccc(-c3ccco3)nn2)c(OC)c1`: the Potency was 3.38 µM (active). Consider `Cc1ccc(S(=O)(=O)c2nc(S(C)(=O)=O)sc2N2CCN(C)CC2)cc1`, for which the “activity, negative = inhibition” value is -2.83%. Take `O=C(/C=C/c1ccco1)Nc1cccnc1Cl`: the Potency was 6.01 µM (active). On the same count and under the same terms, the same measure for `O=C(/C=C\c1ccc2c(c1)OCO2)CC1(O)C(=O)Nc2ccccc21` (stereo not given): 9.53 µM (active).

With `O=[N+]([O-])c1cccc(-c2cnc3ccccc3n2)c1`, the “activity, negative = inhibition” value was -28.7%.

Take `COC(=O)[C@@H]1Cc2c([nH]c3ccccc23)C(C)(C)N1C(=O)CCl`: the “activity, negative = inhibition” value is 3.08%.

With `Cn1c(/N=C(\N)c2ccccc2)nc2ccccc21`, the Potency was 1.35 µM (active). For the compound `COc1ccccc1C=Cc1ccnc2ccccc12`, the Potency was 5.36 µM (active).

As for `Cc1csc(-c2ccc3cc(Cl)cc(Cl)c3n2)n1`, the Potency is 2.69 µM (active). As for `Fc1ccccc1-c1nc(-c2ccc(Cl)cc2)no1`, the Potency is 0.478 µM (active). `CN1CCN(C(=O)/C=C/c2ccc([N+](=O)[O-])o2)CC1`: the “activity, negative = inhibition” value is -3.66%. Turning to `CC(C)(C)SCCNC(=O)/C=C/c1cccc([N+](=O)[O-])c1`, the “activity, negative = inhibition” value is -23.6%.

For the compound `Cc1cc(C)c2oc(-c3ccc(C)c(NC(=O)/C=C/c4ccco4)c3)nc2c1`, the Potency was 2.39 µM (active). For the compound `CC(C)N(C(=O)COC(=O)c1ccccc1C(=O)c1ccc(Cl)c([N+](=O)[O-])c1)C(C)C`, the “activity, negative = inhibition” value was 10.7%. In the case of `COc1ccc2c(c1)Cc1c-2cc(Br)c(N)c1Br`, the “activity, negative = inhibition” value is -19.8%. On to `O=C(Nc1ccc(F)cc1F)c1cc(-c2ccco2)nc2ccccc12`, for which the Potency was 6.75 µM (active).

`COc1ccc(NC(=O)CSc2ccc(-c3ccco3)nn2)cc1OC`: the Potency is 15.1 µM (active). `Cc1sc2ncnc(Sc3nnnn3-c3ccccc3)c2c1C`: the “activity, negative = inhibition” value was -19.4%. With `CC1CCc2c(cc(-c3ccccc3)n2-c2ccc(C(=O)NC(C)C)cc2)C1` (stereo not given), the “activity, negative = inhibition” value was -5.3%. Regarding `Cc1ccc([N+](=O)[O-])cc1NC(=O)c1ccccc1`, the “activity, negative = inhibition” value was 5.55%. With `O=C(NN=Cc1cccc([N+](=O)[O-])c1)c1cccc2ccccc12`, the “activity, negative = inhibition” value is -21%. In the case of `COC(=O)[C@@]1(Sc2ccc(C)cc2)CC(=O)N(C(=O)/C=C/c2ccccc2)[C@@H]1c1ccccc1`, the “activity, negative = inhibition” value was -4.35%.

Turning to `O=C(Nc1ccccc1)c1nc[nH]c1C(=O)Nc1ccccc1F`, the “activity, negative = inhibition” value is -0.43%.

With `COc1ccc(N2CCCC2)c(NC(=O)c2ccc([N+](=O)[O-])o2)c1`, the “activity, negative = inhibition” value is -4.51%. As to `O=C(Nc1cccc([N+](=O)[O-])c1)Nc1cccs1`, the Potency is 10.7 µM (active). `Cc1ccc(S(=O)(=O)c2nc(S(C)(=O)=O)sc2N2CCC(O)CC2)cc1`: the “activity, negative = inhibition” value was -0.609%. Regarding `Cc1cccc(NC(=O)C2CC(=O)N/C(=N/N=C/c3ccco3)S2)c1` (stereo not given), the “activity, negative = inhibition” value was -25.3%.

Regarding `CCn1c(NC(=O)c2ccccc2)nc2ccccc21`, the Potency is 9.53 µM (active). In the case of `O=C(NNC(=O)c1nc(Cl)ccc1Cl)c1ccc(F)cc1`, the “activity, negative = inhibition” value was -24.8%. On the same count and under the same terms, the same measure for `c1ccc(-c2cc3c(ccc4nonc43)nn2)cc1`: -18.2%. On to `O=C(Nc1ccccc1)Nc1cccc2nsnc12`, for which the Potency was 2.69 µM (active). On the same count and under the same terms, the same measure for `Cc1ccc2[nH]c(=O)c3cc(C(=O)N(C)Cc4ccco4)sc3c2c1`: 12 µM (active). Take `Cc1[nH]c2ccccc2c1N=Nc1ccccc1F`: the Potency is 19 µM (active). Take `Cn1nc(C(=O)Nc2c(-c3ccccc3)nc3sccn23)c2ccccc2c1=O`: the “activity, negative = inhibition” value was -28.2%. Regarding `Clc1ccccc1NN=Cc1ccccn1`, the Potency was 2.13 µM (active). On to `Oc1ccc(CNc2ccccc2O)cc1`, for which the Potency is 12 µM (active). Regarding `Fc1cccc(Cc2c(-c3ccco3)nc3c4ccccc4ccn23)c1`, the Potency is 0.379 µM (active). `Clc1ccc2c(NCc3ccccn3)ncnc2c1`: the “activity, negative = inhibition” value was -0.91%. Consider `Cc1cc(C)cc(NC(=O)Nc2cccs2)c1`, for which the Potency was 2.39 µM (active). Still for that read-out and setting: under `Fc1ccc2nc(Nc3nc4c(F)cc(F)cc4s3)sc2c1` stands 6.75 µM (active). For the compound `O=C(C=Cc1ccco1)c1ccc2ccccc2c1`, the Potency was 0.239 µM (active). As to `COc1cccc(/C=C2/CCC(CN(C)C)C2=O)c1` (stereo not given), the Potency is 1.51 µM (active).

As to `Cc1c(=O)n(OCc2ccc(Cl)cc2)c2ccccc2[n+]1[O-]`, the “activity, negative = inhibition” value was 1.48%.

As for `Cn1c(SCC(=O)N/N=C/C=C\c2ccccc2[N+](=O)[O-])nc2ccccc21`, the “activity, negative = inhibition” value was -28.9%. Consider `Cc1ccc(S(=O)(=O)C=CS(=O)(=O)c2ccc(C)cc2)cc1`, for which the Potency was 0.379 µM (active). As to `O=[N+]([O-])c1cccc(-c2nc(-c3ccccn3)no2)c1`, the Potency is 1.9 µM (active). Still for that read-out and setting: the same measure for `S=C(NNc1ccc2ccccc2c1)NC1CCCCC1`: 6.75 µM (active). On to `Clc1nc(NCc2ccco2)nc(N2CCCCC2)n1`, for which the “activity, negative = inhibition” value is -3.37%. Turning to `Brc1ccc(C2=CC(c3ccco3)n3nnnc3N2)cc1` (stereo not given), the “activity, negative = inhibition” value was -8.07%.

Regarding `O=[N+]([O-])c1cccc2ccc(/C=C/c3ccc(F)cc3)nc12`, the Potency is 2.39 µM (active).

For `Cc1ccc(NC(=O)/C=C/c2ccc([N+](=O)[O-])s2)cc1`, the “activity, negative = inhibition” value was -2.01%. With `COC(=O)C1=C(C)N(C)C(=O)/C1=C\c1ccco1`, the “activity, negative = inhibition” value was -22.6%. Take `Cn1c(N)c(C(=O)COC(=O)c2nc(Cl)ccc2Cl)c(=O)n(C)c1=O`: the “activity, negative = inhibition” value was -3.17%. Consider `CC(C)(C)c1csc(NC(=O)CCS(=O)(=O)c2ccc(F)cc2)n1`, for which the “activity, negative = inhibition” value was -18.9%. Turning to `O=C(CC1S/C(=N/N=C/c2ccco2)NC1=O)Nc1ccccc1` (stereo not given), the “activity, negative = inhibition” value is -0.127%. On to `CC(C)(C)OC(=O)NCCC(=O)N/N=C/c1cccc2cccnc12`, for which the “activity, negative = inhibition” value is -3.55%. For `O/N=C/c1ccc2cccc(OCc3ccccc3)c2n1`, the “activity, negative = inhibition” value was -3.72%. As to `O=[N+]([O-])c1cnc(Nc2ccc(Cl)cn2)c([N+](=O)[O-])c1`, the “activity, negative = inhibition” value was 1.13%. In the case of `c1ccc(N2CC3CCc4ccccc4C3=N2)cc1` (stereo not given), the Potency was 3.01 µM (active). On to `Brc1ccc2nc(-c3ccco3)c(Cc3ccsc3)n2c1`, for which the Potency is 5.36 µM (active). Turning to `c1ccc(CSc2nccc(-c3ccco3)n2)cc1`, the Potency is 12 µM (active).
